# From PubChem BioAssay AID1578 (Sanford-Burnham Center for Chemical Genomics, 2009)
# The whole screen tested about 290,000 compounds, of which about 3,000 (1%) were called active. The list comes from a sample in which actives are over-represented; it also holds similar structures and randomly drawn compounds. Unmarked numbers belong to inactive results. Rule as the data show it: active = inhibition mostly above about 36% (no sharp cut-off); inactive = mostly below about 34%.
# Assay: NOD1 signaling inhibitors, primary screen, cell-based, luminescence, uHTS (AID 1578);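 also: HEK-293T reporter cells stimulated with the NOD1 agonist gamma-tri-DAP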
# Details: NOD1-driven NF-kB luciferase reporter cells, at 4 µM, hits give high values
row,SMILES,inhibition
1,CCOC(=O)c1c(C)[nH]c(C)c1C(=O)CSc1nc2ccccc2c(=O)n1-c1ccc(F)cc1,-19.8%
2,O=c1c(Cl)c(N2CCCCC2)cnn1-c1nc2ccccc2[nH]1,74.8% (active)
3,O=c1cc(CNC2CCCCC2)c2ccccc2[nH]1,11.2%
4,CCN(C(=O)/C=C/c1ccc(OC)cc1)C1CCCCC1,-18.8%
5,Cc1onc(-c2c(F)cccc2Cl)c1C(=O)NC(=S)NC1CCS(=O)(=O)C1 (stereo unspecified),-19.3%
6,CCCOC1CCCN(C(=O)CCCn2nnnc2CN2CCOCC2)C1 (stereo unspecified),10.3%
7,C[C@@H]1CC[C@@]2(O[C@H](CCO)C[C@@H](O)[C@@H]2O)O1,-47.3%
8,O=S(=O)(c1cc(F)ccc1F)N1CCN2CCCC2C1 (stereo unspecified),50.7%
9,Cc1ccccc1-c1nc(CN2CCCC2c2ccc(F)cc2)c(C)o1 (stereo unspecified),-29.5%
10,c1ccc(-c2noc(-c3ccc4c(c3)OCO4)n2)cc1,-47.3%
11,CSc1ccc(/C=N/S(=O)(=O)c2ccccc2)cc1,3.8%
12,CCOC(=O)Cn1nnnc1CN(Cc1ccc(OC)cc1)Cc1cc2cc(C)cc(C)c2[nH]c1=O,-21.1%
13,CC(NS(=O)(=O)c1ccc(NC(=O)N2CCCCC2)cc1)c1ccccc1 (stereo unspecified),-19.3%
14,COc1cc(SC)ccc1C(=O)Nc1nc(C)cs1,91.9% (active)
15,Cc1ccc(/C(O)=C2\C(=O)C(=O)N(C)C2c2ccc(Br)cc2)cc1 (stereo unspecified),-22%
16,O=C(CN(C(=O)CNS(=O)(=O)c1ccccc1)c1ccc2c(c1)OCCO2)NC1CCCCC1,-17.9%
17,Cc1nnc(NC(=O)Nc2cccc(Cl)c2)s1,-14.6%
18,O=c1cc(C(F)F)oc2c1ccc1ccccc12,27.3%
19,COCCNC(=O)COc1ccc(Oc2ccccc2)cc1,-26.6%
20,O=C(c1cnsn1)N1CCC(CO)(Cc2ccc(Cl)cc2)CC1,-10.4%
21,Cc1oc2c(c1C(=O)O)C(=O)c1ccccc1C2=O,-30.8%
22,COc1ccc(C(=O)C(CCCCC(CN(C)C)C(=O)c2ccc(OC)cc2)CN(C)C)cc1 (stereo unspecified),-6%
23,COC(=O)c1cc(C)nc2c1C(=O)C(=O)C=C2N1CCOCC1,-6.2%
24,Cn1c(O)c(C=Nc2ccc(N3CCOCC3)cc2)c(=O)n(C)c1=S,-14.6%

row,SMILES,inhibition
1,O=C(CCl)Nc1cccc(Oc2ccccc2)c1,75.3% (active)
2,Cc1ccsc1/C=C/c1n[nH]c(=O)c(C#N)c1C,9.3%
3,O=C(COC(=O)c1cncc(Br)c1)NCCC1=CCCCC1,-8.5%
4,Cc1ccc(NC(=O)Nc2cccc(C)n2)cc1,-12.5%
5,CC12CC(NC(=O)N1c1cccc(C(=O)N3CCN(c4ccccn4)CC3)c1)c1ccccc1O2 (stereo unspecified),-1.9%
6,Nc1cc(-c2ccccc2)nn1Cc1ccccc1,-25.1%
7,Nc1ccc(N=Nc2ccccc2)c2cccnc12,-3.3%
8,C=C1C(C(=O)Nc2ccc(F)cc2)C1C(=O)Nc1ccc(F)cc1 (stereo unspecified),3.1%
9,O=C(N/N=C/c1ccccn1)c1ccc(N/N=C/c2ccccn2)cc1,-58.4%
10,CCC(C)(C)NC(=O)c1cc(S(=O)(=O)N2CCc3ccccc32)cn1C,14.8%
11,CCN1CCN(c2ccc(NC(=O)c3cnccn3)cc2)CC1,-37.5%
12,COc1ccc(C(=O)Nn2c(SCC(=O)NC3CCCCC3)nc3ccccc3c2=O)cc1,88% (active)
13,Cc1ccc(OCc2cc(C(=O)NCc3cc(F)ccc3C)no2)cn1,-13.5%
14,Cc1cc(=O)oc2c(C)c(OCC(=O)NCCCn3ccnc3)ccc12,1.8%
15,Cc1ccc(S(=O)(=O)Nc2nc3ccccc3nc2N2CCN(c3ccccc3F)CC2)cc1,5.2%
16,Cc1c(C(C)C)c(=O)n(-c2ccc(S(=O)(=O)NCc3ccccc3)cc2)n1C,44.6% (active)
17,COc1cc(/C=N/NC(=O)c2ccncc2)ccc1OC(=O)c1ccco1,29.2%
18,Cc1ccsc1/C=N/n1cnnc1,-5.7%
19,O=C(NNS(=O)(=O)c1ccccc1)C1CC(c2cccnc2)=NO1 (stereo unspecified),-32.5%
20,Cc1c(C)c2ccc(O)c(CN3CCN(C)CC3)c2oc1=O,2%
21,O=C1CCCN1S(=O)(=O)c1ccc(F)cc1,5.5%
22,CC(C)C1Nc2ccc(C(=O)NC3CCCCC3)cc2NC1=O (stereo unspecified),-43.7%
23,COC(=O)C1(C)NC(c2ccccc2C)C2C(=O)N(c3ccc(F)cc3)C(=O)C21 (stereo unspecified),-24.2%
24,Cc1cc(NC(=O)CSc2nc3ccsc3c(=O)n2CCCC(=O)NCCc2ccccc2)no1,-20%

row,SMILES,inhibition
1,Cc1[nH][nH]c(=O)c1C(c1c(C)[nH][nH]c1=O)c1cn(Cc2ccc(Cl)c(Cl)c2)c2ccccc12,-18.9%
2,CN(C)c1nc2n(c(=O)n1)CCS2,-11.7%
3,CCOc1ccc(N(C)c2ccc(/C=C3/SC(=S)NC3=O)cc2)cc1,43.6%
4,Cc1nc2ccc(S(=O)(=O)NCC(=O)N3CCN(c4ccccn4)CC3)cc2s1,8.2%
5,Cc1cc[n+](CC(=O)c2cccc([N+](=O)[O-])c2)c2ccccc12,-5.3%
6,Nc1c(N2CCCC2)c2ccccc2oc1=O,-10.9%
7,O=C(Cn1cncn1)NCc1ccc(Cl)cc1,66.1% (active)
8,Cc1noc(NC(=O)c2ccc(Cl)c(Cl)c2)c1Cl,67.6% (active)
9,CCOc1ccc(/C=N/NC(=O)C(=O)N2CCCCCC2)c2ccccc12,12%
10,C=CCSC1=C(C#N)C(c2ccccc2Cl)C(C(=O)c2cccs2)C(O)(C(F)(F)F)N1 (stereo unspecified),63.3%
11,CN(CCN1CCOCC1)Cc1nc(-c2cccs2)no1,-22.4%
12,COc1ccc2c(CC(=O)Nc3ccccc3N3CCOCC3)coc2c1,16.3%
13,CCc1cccc2c(C(=O)COC(=O)c3c(C)noc3C)c[nH]c12,92.9% (active)
14,COc1cc(/C=N/NC(=O)CCOc2ccccc2C)cc(Br)c1O,-26.7%
15,COc1ccc(NC(=O)CCC(=O)Nc2nnc(CC(C)C)s2)cc1Cl,-5.8%
16,Cc1ccsc1C(=O)NNC(=O)C1CCCCC1C(=O)O (stereo unspecified),-15.7%
17,COc1ccc(/C(N)=N/OC(=O)c2cccs2)cc1OC,-61.8%
18,CC(C)(C)c1ccc(CN2C3=NCCCN3c3ccccc32)cc1,112% (active)
19,COc1ccc(N(CC(=O)NCc2ccccc2)S(=O)(=O)c2c(C)nn(C)c2C)cc1,-15.5%
20,COc1ccc(CNC(=O)CCSCc2ccc(C)cc2)cc1,-7.5%
21,CCc1ccc(N2CC(C(=O)Nc3nc4ccc(S(C)(=O)=O)cc4s3)CC2=O)cc1 (stereo unspecified),0.5%
22,CCOC(=O)C(=Cc1c[nH]c2ccc(S(=O)(=O)N(C)C)cc12)C(=O)OCC,43.9% (active)
23,C=C(C)CN(CC)C(=O)c1ccc(OC2CCN(S(=O)(=O)N(C)C)CC2)cc1,59.3% (active)
24,CC(C)[C@H](NC(=O)[C@@H]1CSC2c3ccccc3C(=O)N21)C(=O)NCc1ccncc1 (stereo partly specified),-23.2%

row,SMILES,inhibition
1,COc1cccc(-n2c([S-])c(C(=O)Nc3ccc(C(F)(F)F)cc3)[n+]3ccccc23)c1,-8.9%
2,Cc1nn2c3ccccc3n(CC(=O)c3cccs3)c2nc1=O,19.3%
3,Cc1nc2ccccn2c1C(=O)N=Nc1c(O)n(CCC(C)C)c2ccccc12,92% (active)
4,O=C(CNC(=S)N(CCCN1CCOCC1)Cc1cccs1)NCc1ccc(Cl)cc1,-16.7%
5,Cc1ccsc1/C=N/N=C/c1sccc1C,76.7% (active)
6,O=S(=O)(c1ccc(Cl)s1)N1CCN(c2ncccn2)CC1,-11.8%
7,COCCn1c(Cc2ccccc2)nnc1SCC(=O)Nc1cc(C)on1,-22.5%
8,C(=N\Nc1nc2ccccc2[nH]1)/c1ccncc1,-22%
9,O=C(Nc1sc2c(c1C(=O)O)CCC2)c1ccccc1,26.9%
10,Cc1ccc(C)c(S(=O)(=O)NCc2ccncc2)c1,34.2%
11,COc1ccc(NS(=O)(=O)c2cc(NC(=O)CC(=O)c3ccc([N+](=O)[O-])cc3)ccc2C)cc1,54.7% (active)
12,O=C1c2ccccc2C(=O)C12OC2c1cccc2ccccc12 (stereo unspecified),-22.4%
13,CCOc1cc(C(=O)Nc2ccc3c(c2)OCO3)ccc1OC(F)F,-17.4%
14,Cc1nn(-c2ccc(Cl)c(Cl)c2)c(C)c1C(=O)O,-17.4%
15,COc1ccc(C(O)c2nc3ccccc3n2C)cc1OC (stereo unspecified),33.1%
16,O=C(O)c1cccc(N2C(=O)/C(=C/c3ccc([N+](=O)[O-])cc3)C=C2c2ccccc2)c1,55.4% (active)
17,Cc1cc(C)nc(NC(=O)c2ccc(C)o2)n1,-48.4%
18,COc1ccc(/C=N/c2nc3ccccc3n2C)cc1OC,-12.1%
19,CCn1c(SCC(=O)N2CCCc3ccccc32)nc2ccccc2c1=O,-37.5%
20,CCOc1cc(C2Nc3ccccc3NC3=C2C(=O)CC(C)(C)C3)ccc1O (stereo unspecified),-14.4%
21,CC/C=C/C(=O)N1CC2(CC(c3cccc(NC(=O)CC(c4ccccc4)c4ccccc4)c3)=NO2)C[C@@H]1C(N)=O (stereo partly specified),-0.2%
22,Cc1ccc(C(=O)Nc2ccc(Br)c(C(F)(F)F)c2)cc1,-51.3%
23,Fc1ccccc1COc1ccc(Br)cc1CNCc1cccnc1,-5%
24,Cc1ccc2nc(NC(=O)c3ccc(OCC4CCCO4)cc3)sc2c1 (stereo unspecified),3.2%
